G9a inh = G9a (human) methyltransferase inhibition. Q96KQ7. G9a H3K9 monomethylation, AlphaScreen, 2 h. Potency, µM (titrated, usually from 102 µM), for inactives: at the highest dose activity, negative = inhibition, actives largely listed as inhibitors. 350,000 tested, 8.8% active. AID 504332; further: potency means the concentration at half of the fitted maximal effect; on the % scale 0 is the no-effect control and ±100 the full control effect; nearly all actives have a fitted effect of over 75% in size
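Readings reflect AlphaScreen signal from monomethyl-H3K9 antibody detection. HMT at 20 nM; substrate b-H3K9 500 nM; cofactor SAM 20 uM; 2 h RT reaction; compounds tested as titrations in qHTS with 15 min preincubation.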
BAZ2B inh = blocks human BAZ2B | Q9UIF8 | AlphaScreen BAZ2B-H3K14Ac peptide displacement | Potency, µM (titrated, usually from 114 µM), inactives show at the top dose activity change, negative = inhibition, most hits filed as inhibitors | 360,000 tested, 4.4% active | AID 504333; further: potency means the concentration at half of the fitted maximal effect; on the % scale 0 is the no-effect control and ±100 the full control effect; nearly all actives have a fitted effect of over 60% in size
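BAZ2B (50 nM) with biotin-H3(5-23)K14Ac peptide (50 nM) in PBS pH 7.4, 0.01% Tween-20, preformed 30 min, then compound 30 min at room temperature; top concentration 110uM. AlphaScreen streptavidin donor/nickel chelate acceptor beads (10 ug/mL final), 20 min dark, signal read.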
L3MBTL1 block = inhibitors of human L3MBTL1. AlphaScreen L3MBTL1–H3K9me1 peptide binding. Potency, µM (top dose mostly 57.1 µM), for the others: at the top dose activity, negative = inhibition, most hits filed as inhibitors. 230,000 tested, 0.66% active. AID 485360; further: potency means the concentration at half of the fitted maximal effect; on the % scale 0 is the no-effect control and ±100 the full control effect; nearly all actives have a fitted effect of over 60% in size
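AlphaScreen proximity signal between nickel-chelate acceptor and streptavidin donor beads (final 10 ug/mL) reports binding of 50 nM L3MBTL1 to 75 nM biotin-H3 K9me1 peptide; complex incubated with compounds 30 min at room temperature; cefsulodin titration as control.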
JMJD2A Tudor = inhibitors of human JMJD2A Tudor domain | O75164 | AlphaScreen JMJD2A-Tudor / H3K4me3 peptide binding | Potency, µM (highest dose often 114 µM), without a hit: at the top dose activity change, negative = inhibition, actives largely listed as inhibitors | 390,000 tested, 4.4% active | AID 504339; further: potency means the concentration at half of the fitted maximal effect; on the % scale 0 is the no-effect control and ±100 the full control effect; nearly all actives have a fitted effect of over 50% in size
HP1b binding inh = blocks HP1-beta chromodomain binding to methylated histone tails | AlphaScreen HP1-beta / biotin-H3K9me3 peptide binding | Potency, µM (doses to about 114 µM), for the others: at the highest dose activity change, negative = inhibition, actives largely listed as inhibitors | AID 540317 | P83916 | 390,000 tested, 0.56% active; further: potency means the concentration at half of the fitted maximal effect; nearly all actives have a fitted effect of over 70% in size
Target sequence (P83916 whole entry, looked up): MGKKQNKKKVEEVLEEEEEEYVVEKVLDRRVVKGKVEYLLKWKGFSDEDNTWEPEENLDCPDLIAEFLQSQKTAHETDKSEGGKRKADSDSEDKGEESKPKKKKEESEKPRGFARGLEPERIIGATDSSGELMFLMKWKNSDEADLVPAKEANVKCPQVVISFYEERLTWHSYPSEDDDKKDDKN
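Compound inhibition of the preformed complex between 50 nM HP1-beta and 50 nM biotinylated H3K9me3 peptide was read by AlphaScreen. Buffer was PBS pH 7.4 with 0.01% Tween-20. Incubations ran 30 min at room temperature, with 10 ug/mL donor/acceptor beads.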
PI5P4K alpha inh = PI5P4K alpha (human) kinase inhibition; P48426; PI5P4Kalpha enzyme, ADP-Glo luminescence, 60 min; stronger effect = lower value; max response, %; 330,000 tested, 1.2% active; active means max response of -50% or lower; inconclusive means between -30% and -50%; inactive means -30% or higher; further: value at the top dose of about 77 µM; on the % scale 0 is the no-effect control and ±100 the full control effect
Target sequence (P48426 whole entry, looked up): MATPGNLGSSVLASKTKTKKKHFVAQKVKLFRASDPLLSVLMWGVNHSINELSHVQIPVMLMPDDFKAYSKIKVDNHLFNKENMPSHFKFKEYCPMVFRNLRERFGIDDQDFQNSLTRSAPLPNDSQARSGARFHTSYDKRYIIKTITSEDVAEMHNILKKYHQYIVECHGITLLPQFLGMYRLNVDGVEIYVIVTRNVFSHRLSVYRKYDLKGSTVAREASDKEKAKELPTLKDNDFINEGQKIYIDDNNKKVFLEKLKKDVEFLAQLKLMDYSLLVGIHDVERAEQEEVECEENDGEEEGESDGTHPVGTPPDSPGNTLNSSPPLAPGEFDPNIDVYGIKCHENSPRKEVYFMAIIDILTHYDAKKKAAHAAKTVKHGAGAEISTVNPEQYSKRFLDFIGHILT
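Compounds were pin-transferred onto PI5P4Kalpha and substrate in HEPES pH 7.4 buffer with EGTA, CHAPS and 5% DMSO. ATP (5 microM final) started the reaction, which ran 60 minutes at room temperature before ADP-Glo detection.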
* marks the source's active call; other numbers are inactive results; [ ] = dose if it differs, or a comment. An excerpt weighted towards active compounds, which were near 11% of everything screened. Unless noted, the call rests on the fitted dose curve; in most records, active means well fitted inhibition curve with a large enough effect; inconclusive means small, poorly fitted or top-dose-only effect; inactive means no such curve, though single readings can be large or run the other way.

O=C(N/N=C/c1cccc([N+](=O)[O-])c1)c1cc[n+](CCO)cc1 was read as G9a inh -37%, BAZ2B inh 50µM*, L3MBTL1 block -5%, JMJD2A Tudor -23%, HP1b binding inh 21% and PI5P4K alpha inh 0.
C[C@@H](Oc1ccc(Oc2cnc3ccc(Cl)cc3n2)cc1)C(=O)O was read as G9a inh 0%[12.7 µM].
For Cc1c(C(=O)c2ccccc2)c2ccccn2c1CCC#N the results were G9a inh inconclusive, BAZ2B inh -37%, JMJD2A Tudor -9%[11.4 µM], HP1b binding inh 54% and PI5P4K alpha inh 6.
`N#C/C(=C\c1ccc(O)c(O)c1)C(=O)N1CCCC1` gave G9a inh 13µM*, L3MBTL1 block -2%, JMJD2A Tudor inconclusive, HP1b binding inh 36% and PI5P4K alpha inh -17.
Screening CCOC(=O)Cn1c(=O)c2c(nc(N3CCOCC3)n2C)n(C)c1=O returned G9a inh 8%, BAZ2B inh 5%, JMJD2A Tudor -4% and HP1b binding inh 10%.
Screening COc1cc(/C=C2/SC(=S)N(CC3CCCO3)C2=O)ccc1O (centres undefined) returned G9a inh 28µM*, BAZ2B inh 45µM*, L3MBTL1 block -27%, JMJD2A Tudor inconclusive, HP1b binding inh 45µM* and PI5P4K alpha inh -6.
Screening Cc1cc([N+](=O)[O-])ccc1N returned G9a inh -49%, BAZ2B inh -3%, L3MBTL1 block 8%, JMJD2A Tudor -14%, HP1b binding inh 37% and PI5P4K alpha inh 2.
Screening Cc1ccc(NS(=O)(=O)c2ccc3c(c2)N(C)CCO3)cc1 returned G9a inh -4%[0.0925 µM], BAZ2B inh inconclusive, JMJD2A Tudor -36%, HP1b binding inh -3% and PI5P4K alpha inh 6.
Screening Cc1cc2nc(-c3ccc(OCc4ccccc4C)cc3)cc(C(F)(F)F)n2n1 returned G9a inh 54%[59 µM], BAZ2B inh 17%, JMJD2A Tudor 64% and HP1b binding inh 86%.
Screening CC(C)NC(=O)CC(=O)Nc1ccc2nc3n(c(=O)c2c1)CCCCC3 returned G9a inh 8%[59 µM], BAZ2B inh 6%, JMJD2A Tudor -16% and HP1b binding inh 6%.
Cc1c(C(=O)O)cccc1-c1ccc(/C=N/n2cnnc2)o1 was read as G9a inh 35µM*, BAZ2B inh 79µM*, JMJD2A Tudor 89µM*, HP1b binding inh -6% and PI5P4K alpha inh -5.
`CCCCCOc1ccc(C(=O)CCN2CCOCC2)cc1` gave G9a inh 45µM*, BAZ2B inh 2%, L3MBTL1 block -2%, JMJD2A Tudor -1%, HP1b binding inh 45% and PI5P4K alpha inh 1.
`CCOC(=O)c1[nH]c(C)c(/C(O)=C2\C(=O)C(=O)N(CCN3CCOCC3)C2c2ccco2)c1C` (centres undefined) gave G9a inh 40µM*, BAZ2B inh inconclusive, L3MBTL1 block 3%, JMJD2A Tudor -14%, HP1b binding inh 20% and PI5P4K alpha inh -2.
For COc1ccc(S(=O)(=O)N(CC(=O)N2CCC(C)CC2)c2ccc(C)cc2)cc1 the results were G9a inh -37%[59 µM], BAZ2B inh 0%, JMJD2A Tudor -6% and HP1b binding inh 24%.
For COc1cc(-c2nnc(NC(=O)CS(=O)(=O)c3ccc(F)cc3)o2)cc(OC)c1OC the results were G9a inh -5%, BAZ2B inh 56µM*, L3MBTL1 block -29%, JMJD2A Tudor 40µM*, HP1b binding inh 19% and PI5P4K alpha inh 3.
Screening CN(C)S(=O)(=O)c1cc(NC(=O)COC(=O)/C=C/c2ccco2)ccc1Cl returned G9a inh inconclusive, BAZ2B inh inconclusive, JMJD2A Tudor 56µM*, HP1b binding inh inconclusive and PI5P4K alpha inh -71*.
`COc1cccc(NC(=O)CCN2C(=O)c3cccc([N+](=O)[O-])c3C2=O)c1` gave G9a inh -6%, BAZ2B inh 3%, JMJD2A Tudor -9%, HP1b binding inh 9% and PI5P4K alpha inh 7.
Screening CCOc1ccccc1-n1c(SCC(=O)N(CC)CC)nnc1-c1ccccn1 returned G9a inh 0%[59 µM], BAZ2B inh inconclusive, L3MBTL1 block -5%, JMJD2A Tudor -9%, HP1b binding inh 34% and PI5P4K alpha inh -1.
Screening CC(=O)N1CCCc2cc(S(=O)(=O)CCC(=O)N3CCN(c4cccc(C)c4)C(C)C3)ccc21 (centres undefined) returned G9a inh 50µM*, BAZ2B inh 50µM*, JMJD2A Tudor 56µM*, HP1b binding inh -25% and PI5P4K alpha inh 3.
`O=C(CSc1n[nH]c(-c2ccncc2)n1)Nc1ccccc1C(F)(F)F` gave G9a inh 25µM*, BAZ2B inh 5%, JMJD2A Tudor -34%, HP1b binding inh 4% and PI5P4K alpha inh 3.
Screening Cc1ccc(Cn2ncc3c(NCCN(C)C)ncnc32)cc1 returned G9a inh 50µM*, BAZ2B inh -4%, JMJD2A Tudor -22%, HP1b binding inh 17% and PI5P4K alpha inh 4.
For Cc1cccc(C)c1NC(=O)CCS(=O)(=O)c1ccc(Br)cc1 the results were G9a inh 7%, BAZ2B inh 0%, JMJD2A Tudor -9%, HP1b binding inh 23% and PI5P4K alpha inh -7.
`Clc1ccc(Cl)c(-c2nn3c(COc4ccccc4)nnc3s2)c1` gave G9a inh 1.8µM*, BAZ2B inh 5%, L3MBTL1 block 3%[11.4 µM], JMJD2A Tudor inconclusive and HP1b binding inh inconclusive.
COC(=O)C[C@H]1CC[C@H](NC(=O)Nc2ccccc2)[C@@H](CO)O1 was read as PI5P4K alpha inh 8.
Screening COC(=O)CSc1nnc(-c2sc3cc(OC)ccc3c2Cl)n1C returned G9a inh 6.3µM*, BAZ2B inh -20%, L3MBTL1 block 21%[11.4 µM], JMJD2A Tudor 9%[57.1 µM], HP1b binding inh 27% and PI5P4K alpha inh 1.
Screening Cn1c(=O)c2cc(S(=O)(=O)NC(Cc3ccccc3)C(=O)Nc3ccc(F)cc3)ccc2n(C)c1=O (centres undefined) returned G9a inh -18%[59 µM], BAZ2B inh inconclusive, JMJD2A Tudor -20% and HP1b binding inh 11%.
Screening COc1ccc(-c2nnc(NC(=O)c3ccc(S(=O)(=O)N4COCC4(C)C)cc3)o2)cc1 returned G9a inh 16%[2.33 µM], BAZ2B inh 56µM*, L3MBTL1 block 14%, JMJD2A Tudor 3%[11.4 µM], HP1b binding inh -13% and PI5P4K alpha inh -23.
`COc1cccc(C(=O)NCCc2csc3nc(-c4ccccc4F)nn23)c1OC` gave G9a inh 1%[59 µM], BAZ2B inh 1%, JMJD2A Tudor -10% and HP1b binding inh 26%[57 µM].

Compound activity as filed in PubChem BioAssay.
